Tau fibril FP: tau fibrillization inhibition (FP). P10636. K18 P301L tau heparin fibrillization, Alexa594 FP, 6 h. Potency, µM (series often up to 57.7 µM), usual class: inhibitors. 280,000 tested, 0.39% active. AID 1468; note: nearly all actives have a fitted effect of over 55% in size
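Heparin (20 uM) drove fibril formation of recombinant tau K18 P301L, 15 uM unlabeled with 0.24 uM Alexa 594 label, for 6 hr at 37 C in 100 mM sodium acetate pH 7. Fluorescence polarization (555/632 nm) read 1 hr after 30 uM ThT.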
TRb-SRC2 inh: disrupts binding of human TR beta to SRC2 | P10828 | TRbeta-SRC2 peptide binding, fluorescence polarization; receptor liganded with 1 µM T3 | Potency, µM (series often up to 106 µM), hits mostly inhibitors | 280,000 tested, 0.065% active | AID 1469; note: nearly all actives have a fitted effect of over 50% in size
Target sequence (P10828 whole entry, looked up): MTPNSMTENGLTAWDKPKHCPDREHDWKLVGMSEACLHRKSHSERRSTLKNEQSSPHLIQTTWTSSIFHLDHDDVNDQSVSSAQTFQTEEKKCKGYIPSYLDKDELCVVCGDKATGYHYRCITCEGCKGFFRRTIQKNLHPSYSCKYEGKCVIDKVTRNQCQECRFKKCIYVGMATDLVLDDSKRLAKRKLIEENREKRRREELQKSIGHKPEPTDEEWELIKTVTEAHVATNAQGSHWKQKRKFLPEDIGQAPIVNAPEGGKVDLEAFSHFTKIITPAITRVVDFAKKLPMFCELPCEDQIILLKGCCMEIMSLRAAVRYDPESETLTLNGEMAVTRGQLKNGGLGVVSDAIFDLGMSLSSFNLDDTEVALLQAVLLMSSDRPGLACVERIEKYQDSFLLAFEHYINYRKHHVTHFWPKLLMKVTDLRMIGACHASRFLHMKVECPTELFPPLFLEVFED
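Compounds were added to 0.6 uM TRb ligand-binding domain and 20 nM Texas Red-labeled SRC2 peptide in Tris buffer containing 1 uM T3, incubated 5 hr at ambient temperature, then read by fluorescence polarization.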
Tau ThT inhib: inhibitors of human tau fibril formation, thioflavin T binding; Potency, µM (top dose mostly 57.4 µM), hits mostly inhibitors; P10636; recombinant tau K18 P301L, heparin-induced fibrillization, ThT fluorescence; 270,000 tested, 2.1% active; note: nearly all actives have a fitted effect of over 55% in size
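Tau K18 P301L fragment (15 uM unlabeled plus 0.24 uM Alexa 594-labeled) in 100 mM sodium acetate pH 7 with compound, fibrillization induced by 20 uM heparin for 6 hr at 37 C. Thioflavin T (30 uM) added, fluorescence read after 1 hr (ex 450, em 510 nm).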
Tau fluor counter: counter-screen for tau fibril formation inhibitors; tau K18 P301L (four-repeat tau fragment) Alexa594 fluorescence, heparin fibrillization; Potency, µM (titrated, usually from 57.7 µM); 280,000 tested, 0.93% active; AID 1463; note: nearly all actives have a fitted effect of over 55% in size
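Human K18 P301L tau (15 uM unlabeled plus 0.24 uM Alexa 594-labeled, final) in 100 mM sodium acetate pH 7 was mixed with compound and 20 uM heparin and incubated 6 hr at 37 C.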
TR SRC2 fluor cs: alters Texas Red total fluorescence, flagging assay interference; 280,000 tested, 0.29% active; TRb/SRC2 Texas Red total fluorescence interference; Potency, µM (titrated, usually from 106 µM); AID 1479; active = well fitted curve in either direction with a large enough effect; inconclusive = small, poorly fitted or top-dose-only effect
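Flags fluorescent or light-absorbing compounds by total fluorescence, S + 2P, at 555 nm excitation and 632 nm emission. Mixture: 20 nM Texas Red SRC2 peptide, 0.6 uM human TRb LBD, 1 uM T3, 5% DMSO; compound exposure 5 h at ambient temperature.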
RGS12 GoLoco inh: RGS12 GoLoco-Gai1 interaction inhibition. Gai1:RGS12 GoLoco peptide FP, rhodamine, 10 min. Potency, µM (doses to about 61.6 µM), usual class: inhibitors. 230,000 tested, 0.44% active; active = well fitted inhibition curve with a large enough effect, not every such curve was filed as active; inactive = no such curve, though single readings can be large or run the other way; note: nearly all actives have a fitted effect of over 30% in size
Large screens that a line does not name were inactive; ! = repeats disagree; [ ] = another dose, or the depositor's remark. Hits are enriched below; roughly 3.1% of the tested compounds scored in any of these assays. Unless noted, calls come from the whole dose curve; as a rule, active = well fitted curve in the direction sought with a large enough effect; inconclusive = small, poorly fitted or top-dose-only effect, or another doubt; inactive = no such curve, though single readings can be large; an effect the other way counts as inactive or inconclusive.

Cc1ccc(C)c(N2CCN(C(=O)CS(=O)(=O)c3cccc4nsnc34)CC2)c1	TR SRC2 fluor cs 0.035µM[quencher] (no result: RGS12 GoLoco inh)
COc1ccc(NC(=O)c2c(C)oc3ccc(O)c(CN4CCC(C)CC4)c23)cc1	TR SRC2 fluor cs inconclusive (no result: RGS12 GoLoco inh)
O=C(CC1N=C2c3ccccc3N=C(SCc3ccc(F)cc3)N2C1=O)NCc1ccc2c(c1)OCO2 (stereo not drawn)	Tau ThT inhib inconclusive (no result: RGS12 GoLoco inh)
CC(=O)Nc1ccc(NC(=O)CCCCCN2C(=O)c3ccccc3C2=O)cc1	none
Cc1ccc(OCc2nc(C#N)c(N3CCCCC3)o2)cc1	none
Cc1ccc2oc(=O)n(CCNC(=O)Nc3ccccc3Cl)c2c1	none (no result: RGS12 GoLoco inh)
O=C(N/N=C\c1ccc(-c2ccccc2[N+](=O)[O-])o1)C1COc2cc3ccccc3cc2O1 (stereo not drawn)	Tau fibril FP inconclusive, Tau ThT inhib 11.2µM, Tau fluor counter inconclusive
NCCCCCN	none (no result: Tau fibril FP, Tau ThT inhib, Tau fluor counter, RGS12 GoLoco inh)
CCOC(=O)[C@H](CCc1ccccc1)N[C@@H](C)C(=O)N1[C@H](C(=O)O)C[C@H]2CCC[C@@H]21	RGS12 GoLoco inh 8.9µM (no result: Tau fibril FP, Tau ThT inhib, Tau fluor counter)
O=C1NN(c2ccccc2)C(=O)/C1=C/c1coc2ccccc2c1=O	none
Cc1ccc(Nc2nc(-c3sc(NC(=O)c4ccc([N+](=O)[O-])cc4)nc3C)cs2)cc1	Tau ThT inhib 3.2µM, Tau fluor counter inconclusive
O=C(/C=C/c1ccc(N2CCCCC2)c([N+](=O)[O-])c1)c1ccc(O)cc1	Tau fibril FP inconclusive, Tau ThT inhib 11µM, Tau fluor counter 16µM[quencher]
Cc1c(Cl)cccc1NC(=S)N=Nc1c(O)n(CN2CCOCC2)c2ccccc12	Tau ThT inhib inconclusive, Tau fluor counter 18µM[quencher]
O=C(O)CC/C(=N\Nc1ccc([N+](=O)[O-])cc1)c1ccccc1	Tau ThT inhib 7.9µM, Tau fluor counter inconclusive
O=C(N/N=C\c1ccc([N+](=O)[O-])o1)C1COc2ccccc2O1 (stereo not drawn)	Tau ThT inhib inconclusive
CCN(CC)c1ccc(/C=N/NS(=O)(=O)c2ccc(C)c([N+](=O)[O-])c2)cc1	Tau ThT inhib inconclusive, Tau fluor counter inconclusive (no result: RGS12 GoLoco inh)
COc1ccc(/C=N/c2c(-c3ccco3)nc3ccccn23)cc1OC	Tau fibril FP inconclusive, Tau ThT inhib 22µM, Tau fluor counter 22µM[quencher]
Nc1ccc(-c2ccc(N)cc2C(F)(F)F)c(C(F)(F)F)c1	none
COc1ccc(C(=O)O)cc1S(=O)(=O)N(C)C	none
CC(C)OC(=O)c1c2c(n3ccccc13)C(=O)c1ccccc1C2=O	Tau ThT inhib 11.2µM, Tau fluor counter inconclusive
O=C(COc1ccccc1)NCCc1csc(-c2ccc(F)cc2)n1	none (no result: RGS12 GoLoco inh)
CCn1c(C(=O)N2CCC(C(=O)NCCCOC)CC2)cc2sccc21	none (no result: RGS12 GoLoco inh)
Nc1ncc([N+](=O)[O-])c(Oc2ccccc2F)n1	Tau ThT inhib inconclusive
COc1ccc(CNC(=O)Cn2cnc3c(=O)n(C)c(=O)n(C)c32)cc1	Tau fibril FP inconclusive
COc1ccc(CNC(=O)C(C#N)c2nc3ccccc3nc2N2CCN(C)CC2)cc1 (stereo not drawn)	Tau ThT inhib 15.8µM
CC(Oc1ccc(Cl)cc1Cl)c1nc(-c2ccc(NC(=O)c3ccncc3)cc2)no1 (stereo not drawn)	none
O=C(Cn1cc2c(n1)CCCC2)NCc1ccccn1	RGS12 GoLoco inh 16µM
CC1CCCC(C)N1C(=O)Cn1cc(/C=C2/C(=O)Nc3ccccc32)c2ccccc21 (stereo not drawn)	Tau ThT inhib 14µM, Tau fluor counter inconclusive, RGS12 GoLoco inh 6.3µM
CS(=O)(=O)Nc1nnc(C2CCCC2)s1	none
O=C(O)c1cccc(N2C(=O)/C(=C/c3ccc([N+](=O)[O-])cc3)C=C2c2ccccc2)c1	Tau ThT inhib 6.31µM, Tau fluor counter inconclusive
COc1ccc(OCCNc2cc(N3CCOCC3)ccc2[N+](=O)[O-])cc1	Tau ThT inhib 5µM, Tau fluor counter inconclusive

Screens deposited in PubChem BioAssay by National Center for Advancing Translational Sciences (NCATS).
